# From PubChem BioAssay (NCATS)
# Inconclusive results are not listed. Where a call stands in place of a potency, no number is given. Calls of active or inactive are those of the source. Unless noted, calls come from the whole dose curve; as a rule, active = well fitted curve in the direction sought with a large enough effect; inconclusive = small, poorly fitted or top-dose-only effect, or another doubt; inactive = no such curve, though single readings can be large; an effect the other way counts as inactive or inconclusive.
# Legend:
# [1] = target: Luciferin 4-monooxygenase (Photinus pyralis) (UniProt P08659); assay: Biochemical firefly luciferase enzyme assay for NPC (AID 624030);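 note: purified P. pyralis luciferase at 10 nM with luciferin and ATP substrate; series mostly up to about 59 µM; nearly all actives have a fitted effect of over 70% in size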
# Chain of Luciferin 4-monooxygenase (Photinus pyralis) (P08659 whole entry, looked up): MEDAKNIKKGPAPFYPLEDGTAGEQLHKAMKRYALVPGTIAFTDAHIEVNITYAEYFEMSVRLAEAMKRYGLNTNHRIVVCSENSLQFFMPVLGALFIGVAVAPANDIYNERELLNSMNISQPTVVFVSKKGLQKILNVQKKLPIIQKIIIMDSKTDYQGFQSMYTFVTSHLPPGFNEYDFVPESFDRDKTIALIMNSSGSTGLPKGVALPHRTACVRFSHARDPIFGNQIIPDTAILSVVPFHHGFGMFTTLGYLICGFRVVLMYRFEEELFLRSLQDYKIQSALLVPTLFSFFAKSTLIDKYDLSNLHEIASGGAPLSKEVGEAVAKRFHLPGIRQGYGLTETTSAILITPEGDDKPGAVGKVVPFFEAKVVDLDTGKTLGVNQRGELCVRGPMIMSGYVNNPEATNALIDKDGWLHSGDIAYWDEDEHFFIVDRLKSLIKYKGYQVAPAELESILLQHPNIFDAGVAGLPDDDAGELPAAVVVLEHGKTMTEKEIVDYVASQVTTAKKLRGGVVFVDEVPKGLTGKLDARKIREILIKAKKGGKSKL
# How it was run: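 Counter-screen for direct inhibition of the luciferase enzyme by approved-drug library compounds, run at 10 nM enzyme in 50 mM Tris acetate (final). Luminescence was read within 5 min of enzyme-buffer addition and normalized to PTC124 versus DMSO (0%).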
# [2] = target: Glutaminase kidney isoform, mitochondrial (Homo sapiens) (UniProt O94925); assay: qHTS for Inhibitors of Glutaminase (GLS): LOPAC Validation (AID 624146);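 note: glutamate product detected by oxidase and peroxidase coupled Amplex red fluorescence gain; series mostly up to about 46 µM; nearly all actives have a fitted effect of over 60% in size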
# Chain of Glutaminase kidney isoform, mitochondrial (Homo sapiens) (O94925 whole entry, looked up, canonical isoform): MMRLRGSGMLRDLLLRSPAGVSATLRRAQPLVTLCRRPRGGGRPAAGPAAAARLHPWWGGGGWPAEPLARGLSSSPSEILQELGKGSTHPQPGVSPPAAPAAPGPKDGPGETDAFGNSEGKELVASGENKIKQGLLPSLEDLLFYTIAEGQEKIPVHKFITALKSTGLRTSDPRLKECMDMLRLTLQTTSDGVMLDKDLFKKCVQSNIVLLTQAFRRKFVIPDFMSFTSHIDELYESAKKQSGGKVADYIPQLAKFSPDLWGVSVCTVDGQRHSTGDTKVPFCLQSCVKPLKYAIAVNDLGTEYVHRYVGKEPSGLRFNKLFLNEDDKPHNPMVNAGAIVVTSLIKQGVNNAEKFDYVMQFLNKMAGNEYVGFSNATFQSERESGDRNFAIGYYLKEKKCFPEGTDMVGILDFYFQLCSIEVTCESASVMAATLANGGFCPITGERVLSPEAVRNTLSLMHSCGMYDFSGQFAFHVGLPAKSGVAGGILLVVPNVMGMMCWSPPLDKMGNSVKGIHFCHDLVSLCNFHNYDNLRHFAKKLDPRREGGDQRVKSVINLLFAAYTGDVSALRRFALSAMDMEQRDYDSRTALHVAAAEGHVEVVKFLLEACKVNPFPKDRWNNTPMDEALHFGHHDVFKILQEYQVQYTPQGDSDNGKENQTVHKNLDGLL
# Text: Glutaminase (GLS) catalyzes the hydrolysis of glutamine into glutamate and ammonia. It plays a critical role in glutaminolysis, which is an important energy source for proliferating cells. It was shown that c-Myc, an oncogenic transcription factor known to regulate microRNAs and to stimulate cell proliferation, increases glutamine metabolism by stimulating the expression of GLS via direct suppression of miR23a and miR23b.
# GLS is also thought to play a pathogenic role on HAD using a human HIV-1 infected macrophage system. […] GLS inhibition limits glutamate release and provides neuroprotection against HIV-1 infected macrophages.
# The overall goal of this project is to identify small molecule inhibitors of GLS through quantitative high throughput screening (qHTS) of the MLSMR. A validated potent and selective inhibitor can be used as a tool molecule to further study the pharmacology of its target as well as explore its potential therapeutic application in cancer and inflammatory neurological disorders, such as HIV1-associated dementia (HAD) and multiple sclerosis.
# NIH Chemical Genomics Center [NCGC]
# NIH Molecular Libraries Probe Centers Network [MLPCN]
# Assay Submitter (PI): Barbara S. Slusher, Johns Hopkins University
# Three 3 uL of hKGA is dispensed into black well 1536-well plates in 45 mM KH2PO4 (pH 8.2), 0.02% Tween-20. Then 23 nL of compounds are added through pin tool transfer. To this, 1 uL of 1mM L-Glutamine and 1 uL of a solution of L-Glutamateoxidase, HRP, Amplex red are added. Plate is centrifuged for 25 sec before an initial fluorescence read is obtained on the ViewLux, after 30 min of RT incubation, the final read is taken on the ViewLux.
# [3] = target: Thyroid hormone receptor beta (Homo sapiens) (UniProt P10828); assay: qHTS assay for small molecule agonists of thyroid hormone receptor beta signaling (AID 588545; calls by dose curve)
# Chain of Thyroid hormone receptor beta (Homo sapiens) (P10828 whole entry, looked up): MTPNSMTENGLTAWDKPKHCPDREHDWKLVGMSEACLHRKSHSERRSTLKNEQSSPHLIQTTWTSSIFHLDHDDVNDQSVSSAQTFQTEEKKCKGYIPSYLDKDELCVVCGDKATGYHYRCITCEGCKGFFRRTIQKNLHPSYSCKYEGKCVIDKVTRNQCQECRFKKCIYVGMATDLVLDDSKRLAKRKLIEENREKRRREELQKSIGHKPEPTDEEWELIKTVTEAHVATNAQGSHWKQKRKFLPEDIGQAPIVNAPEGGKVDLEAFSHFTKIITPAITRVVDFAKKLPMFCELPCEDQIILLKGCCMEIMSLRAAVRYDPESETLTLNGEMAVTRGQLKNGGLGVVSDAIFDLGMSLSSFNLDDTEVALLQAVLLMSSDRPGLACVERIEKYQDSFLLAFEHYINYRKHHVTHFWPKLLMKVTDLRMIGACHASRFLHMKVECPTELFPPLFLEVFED
# How it was run: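 Compounds were tested as agonists in TR-UAS-bla-GripTite HEK 293 cells. After 18 hrs at 37 C, CCF4 substrate was added and fluorescence read after 2 hrs at room temperature.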
# [4] = S16 Schwann cell PMP22 intronic element firefly luciferase assay (AID 624032); note: nearly all actives have a fitted effect of over 30% in size; note: potency is the fitted concentration of half-maximal effect
# How it was run: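 Rat S16 Schwann cells stably carrying a PMP22 intronic element-driven Fluc reporter were seeded overnight, then exposed to compounds for 24 h at 37 °C. Luminescence was normalized to PTC124 (positive control) and DMSO (0% activity).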
# [5] = S16 Schwann cell PMP22 intronic element beta-lactamase assay (AID 624044; calls by dose curve; note: nearly all actives have a fitted effect of over 15% in size; note: potency is the fitted concentration of half-maximal effect)
# How it was run: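 Beta-lactamase reporter under a PMP22 intronic regulatory element in stable S16 rat Schwann cells; 24 h compound exposure. 460 nm blue signal normalized between DMSO (0%) and potassium clavulanate, with 535 nm FRET tracking viability; curves classed by r2 and response.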
# [6] = S16 Schwann cell viability assay (CellTiter-Glo assay) (AID 624031);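 note: native untransfected S16 rat Schwann cells; cellular ATP luminescence as a viability measure; series mostly up to about 58 µM; nearly all actives have a fitted effect of over 70% in size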
# How it was run: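 Cells were seeded at 500-750 per well in phenol red-free DMEM with 10% FBS and left overnight. Compounds or DMSO were pinned in, incubation ran 24 h at 37 °C/5% CO2, then CellTiter-Glo reagent was added and luminescence measured.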
# [7] = qHTS assay for small molecule antagonists of retinoid X receptor alpha signaling (AID 588546; active = well fitted inhibition curve with a large enough effect in the signal ratio, with a control signal flat, not every such curve was filed as active; the % refers to the signal ratio); conditions: HEK293T RXRa-UAS-bla, beta-lactamase ratio, antagonist mode; measured here: W530 green channel, cytotoxicity proxy
# Text: (§1) NIH Chemical Genomics Center [NCGC] U.S. Environmental Protection Agency [EPA] National Institutes of Environmental Health Sciences [NIEHS] National Toxicology Program [NTP] NCGC Assay Overview The Retinoid X receptor (RXR), a nuclear hormone receptor is expressed in liver, spleen, placenta, epidermis, central nervous system. These receptors are able to form homo and heterodimers with other nuclear receptors and due to this heterodimerizing ability, RXR functions as master regulators producing diverse physiological effects. Three subtypes of RXR exist; alpha, beta and gamma. Retinoid X receptor alpha (RXR-alpha) has potential roles in metabolic signaling pathways, skin alopecia, dermal cysts, cardiac development, insulin sensitization etc. Therefore screening environmental chemicals on RXR-alpha signaling can be used for the studies focused on such therapeutic applications.
# (§2) NCGC Assay Protocol Summary Using a beta-lactamase reporter-gene under control of Retinoid X receptor--alpha (RXR-alpha) response element, a cell-based assay [GeneBLAzer (RXR-alpha -UAS-bla assay developed by Invitrogen] was used to measure RXR-alpha ligands signaling. GeneBLAzer RXR-alpha -UAS-bla HEK293T cells were used with assay medium containing 2% charcoal-stripped FBS. The assay was performed in clear bottom black Greiner 1536-well plates. Library compounds were measured for their ability to inhibit the reporter gene activity. Compounds were screened in a titration series in 1536-well format. The fluorescence intensity (405 nm excitation, 460/530 nm emission) was measured using an EnVision plate reader. Data was normalized relative to 9-cis-retinoic acid control (500 nM, 100%), and DMSO only wells (basal, 0%). Concentration-response titration points for each compound were fitted to the Hill equation yielding concentrations of half-maximal inhibition (IC50) and maximal response (efficacy) values. qHTS protocol for RXR-alpha beta-lactamase assay in antagonist mode [Step] [Parameter] [Value] [Description] 1. Reagent; 5 uL; 2500 cells/well 2. Incubation; 37 C for 4 hrs 3. Compounds; 23 nL; 0.59 nM to 92 uM 4. Controls (DMSO); 23 nL 5. Agonist (Stimulator); 1uL; 9-cis-retinoic acid at 500 nM and 100 nM final concentrations 6. Incubation; 37 C for 18 hrs 7. Detection reagent; 1 uL of CCF4-dye 8. Incubation; RT for 2 hrs 9. Detection; Fluorescence; Envision plate reader
# [8] = target: Retinoic acid receptor RXR-alpha (Homo sapiens) (UniProt P19793); assay: as above; conditions: HEK293T RXRa-UAS-bla, beta-lactamase ratio, antagonist mode
# Chain of Retinoic acid receptor RXR-alpha (Homo sapiens) (P19793 whole entry, looked up): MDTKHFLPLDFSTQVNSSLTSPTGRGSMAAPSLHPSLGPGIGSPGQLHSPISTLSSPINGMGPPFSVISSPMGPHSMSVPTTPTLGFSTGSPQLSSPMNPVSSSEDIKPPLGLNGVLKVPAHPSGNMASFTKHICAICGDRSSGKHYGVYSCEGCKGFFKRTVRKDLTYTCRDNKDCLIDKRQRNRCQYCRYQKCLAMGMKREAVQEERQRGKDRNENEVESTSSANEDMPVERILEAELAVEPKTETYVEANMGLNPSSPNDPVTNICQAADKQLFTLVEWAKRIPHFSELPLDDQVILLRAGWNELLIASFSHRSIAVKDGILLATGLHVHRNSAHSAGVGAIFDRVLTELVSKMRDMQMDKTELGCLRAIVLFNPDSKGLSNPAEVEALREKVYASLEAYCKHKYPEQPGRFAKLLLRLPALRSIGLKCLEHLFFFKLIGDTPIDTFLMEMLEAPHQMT
# Text: as §1, §2
# [9] = target: Thyroid hormone receptor beta (Homo sapiens) (UniProt P10828); assay: qHTS assay for small molecule antagonists of thyroid hormone receptor beta signaling (AID 588547; active = well fitted inhibition curve with a large enough effect in the signal ratio, with a control signal flat, not every such curve was filed as active; the % refers to the signal ratio;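 note: cells stimulated with 0.4 nM T3 agonist during compound exposure; series mostly up to about 77 µM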); conditions: TR-UAS-bla HEK293, beta-lactamase ratio, antagonist mode, 18 h
# How it was run: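 TR-UAS-bla GripTite HEK293 cells in 2% charcoal/dextran FBS medium were preincubated 4 h at 37 C, given compound (0.59 nM to 92 uM) plus 0.4 nM T3 (final) for 18 h, then CCF4 for 2 h at RT; Hill fit gave IC50.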
# [10] = target: Voltage-gated inwardly rectifying potassium channel KCNH2 (Homo sapiens) (UniProt Q12809); assay: qHTS Assay for Small Molecule Inhibitors of the Human hERG Channel Activity (AID 588834);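 note: top concentration of the series differs between compounds; lower thallium flux fluorescence means stronger hERG block; nearly all actives have a fitted effect of over 50% in size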
# Chain of Voltage-gated inwardly rectifying potassium channel KCNH2 (Homo sapiens) (Q12809 whole entry, looked up): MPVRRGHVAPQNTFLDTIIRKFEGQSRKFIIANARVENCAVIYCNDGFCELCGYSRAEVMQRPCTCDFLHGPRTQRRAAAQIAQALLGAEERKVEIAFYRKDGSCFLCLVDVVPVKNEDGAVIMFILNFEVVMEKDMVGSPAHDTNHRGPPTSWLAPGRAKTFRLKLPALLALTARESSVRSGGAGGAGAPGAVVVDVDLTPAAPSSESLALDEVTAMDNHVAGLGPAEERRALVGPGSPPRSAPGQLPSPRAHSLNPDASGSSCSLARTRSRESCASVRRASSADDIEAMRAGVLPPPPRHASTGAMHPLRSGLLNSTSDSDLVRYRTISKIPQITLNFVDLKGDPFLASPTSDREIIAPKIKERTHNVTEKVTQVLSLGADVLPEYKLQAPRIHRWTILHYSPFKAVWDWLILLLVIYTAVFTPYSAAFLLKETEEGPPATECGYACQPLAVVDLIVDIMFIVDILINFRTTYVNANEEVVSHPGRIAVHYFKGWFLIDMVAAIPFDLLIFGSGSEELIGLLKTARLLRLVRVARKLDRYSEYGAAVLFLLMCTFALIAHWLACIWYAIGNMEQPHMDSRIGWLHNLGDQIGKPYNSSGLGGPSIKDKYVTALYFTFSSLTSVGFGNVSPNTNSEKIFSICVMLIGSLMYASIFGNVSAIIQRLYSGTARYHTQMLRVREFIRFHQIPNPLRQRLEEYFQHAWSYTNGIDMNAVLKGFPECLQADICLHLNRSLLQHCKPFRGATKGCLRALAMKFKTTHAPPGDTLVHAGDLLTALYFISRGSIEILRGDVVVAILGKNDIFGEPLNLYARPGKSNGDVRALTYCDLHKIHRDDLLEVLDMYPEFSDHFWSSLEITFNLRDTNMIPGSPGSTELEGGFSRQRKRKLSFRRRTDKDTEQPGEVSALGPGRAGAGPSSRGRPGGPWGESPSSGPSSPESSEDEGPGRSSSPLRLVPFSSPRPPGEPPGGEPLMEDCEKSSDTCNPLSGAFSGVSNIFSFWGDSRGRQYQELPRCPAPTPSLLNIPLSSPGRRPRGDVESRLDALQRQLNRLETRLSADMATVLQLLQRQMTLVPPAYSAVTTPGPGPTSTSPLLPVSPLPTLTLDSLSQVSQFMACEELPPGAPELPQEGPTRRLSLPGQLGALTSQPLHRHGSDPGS
# How it was run: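 Homogeneous FluxOR thallium flux assay using hERG-expressing U2OS cells (BacMam). Compound treatment about 10 minutes preceded stimulation; reduced fluorescence taken as channel block.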
compound,measurement,setting,value
Nc1ccn(C[C@@H](CO)OCP(=O)(O)O)c(=O)n1,outcome,[1],inactive
COc1ccc2cc([S+]([O-])Cc3ncc(C)c(OC)c3C)nc2c1,outcome,[2],inactive
CC(C=CC1=C(C)CCCC1(C)C)=CC=CC(C)=CC(=O)Nc1ccc(O)cc1,outcome,[3],inactive
CCCCCCCCCCCC(CC1OC(=O)C1CCCCCC)OC(=O)C(CC(C)C)NC=O (centres undefined),outcome,[1],inactive
same,Potency,[4],7.21 µM (active)
same,Potency,[5],12.6 µM (active)
Cc1onc(-c2ccccc2)c1C(=O)N[C@@H]1C(=O)N2[C@@H](C(=O)O)C(C)(C)S[C@@H]12,outcome,[1],inactive
CN[C@H](CC(C)C)C(=O)N[C@H]1C(=O)N[C@@H](CC(N)=O)C(=O)N[C@@H]2C(=O)N[C@H]3C(=O)N[C@H](C(=O)N[C@H](C(=O)O)c4cc(O)cc(O)c4-c4cc3ccc4O)[C@H](O)c3ccc(c(Cl)c3)Oc3cc2cc(c3O[C@@H]2O[C@H](CO)[C@@H](O)[C@H](O)[C@@H]2O[C@H]2C[C@](C)(N)[C@H](O)[C@H](C)O2)Oc2ccc(cc2Cl)[C@H]1O,outcome,[2],inactive
OCC(O)C(O)C(O)CO (centres undefined),outcome,[1],inactive
same,outcome,[6],inactive
same,Potency,[4],inactive
same,Potency,[5],inactive
CCCCCCCN(CC)CCCC(O)c1ccc(NS(C)(=O)=O)cc1 (centres undefined),outcome,[1],inactive
Cc1cc(O)c2c(c1)C(=O)c1cccc(O)c1C2=O,max response,[7],-3.99%
same,max response,[8],11.5% (inactive)
same,activity change % (negative = inhibition),[9],3.18% (inactive)
same,outcome,[10],inactive
COc1ccc2c(c1OC)C(=O)OC2[C@H]1c2c(cc3c(c2OC)OCO3)CCN1C (some centres undefined),outcome,[1],inactive
same,outcome,[6],inactive
same,Potency,[4],inactive
same,Potency,[5],inactive
OC[C@@H](O)[C@@H](O)[C@H](O)[C@@H](O)CO,outcome,[3],inactive
same,max response,[7],-4.07%
same,max response,[8],-2% (inactive)
same,activity change % (negative = inhibition),[9],1.79% (inactive)
C#CCC(Cc1cnc2nc(N)nc(N)c2n1)c1ccc(C(=O)N[C@@H](CCC(=O)O)C(=O)O)cc1 (some centres undefined),outcome,[1],inactive
C[C@]12CC[C@@H]3c4ccc(O)cc4CC[C@H]3[C@H]1CC[C@H]2O,outcome,[3],inactive
same,max response,[7],6.57%
same,max response,[8],-12.2% (inactive)
same,activity change % (negative = inhibition),[9],-1.66% (inactive)
CCC(C(=O)O)C1CCC(C)C(C(C)C(O)C(C)C(=O)C(CC)C2OC3(C=CC(O)[C@@]4(CC[C@](C)(C5CC[C@@](O)(CC)C(C)O5)O4)O3)C(C)CC2C)O1 (some centres undefined),outcome,[1],inactive
CC1(C)[C@H](O[C@H]2O[C@H](C(=O)O)[C@@H](O)[C@H](O)[C@H]2O[C@@H]2O[C@H](C(=O)O)[C@@H](O)[C@H](O)[C@H]2O)CC[C@@]2(C)[C@H]1CC[C@]1(C)[C@H]2C(=O)C=C2[C@H]3C[C@@](C)(C(=O)O)CC[C@]3(C)CC[C@]21C,outcome,[1],inactive
Nc1ccn(C2CO[C@H](CO)O2)c(=O)n1 (some centres undefined),outcome,[1],inactive
N[C@H]1CN(c2c(F)cc3c(=O)c(C(=O)O)cn(C4C[C@@H]4F)c3c2Cl)CC12CC2 (some centres undefined),outcome,[1],inactive
O=C1c2cccc(O)c2C(=O)c2c(O)cc(CO)cc21,outcome,[3],inactive
same,max response,[7],-0.0097%
same,max response,[8],15.1% (inactive)
same,activity change % (negative = inhibition),[9],26.1% (inactive)
COc1cccc2c1C(=O)c1c(O)c3c(c(O)c1C2=O)C[C@@](O)(C(=O)CO)C[C@@H]3O[C@H]1C[C@H](N)[C@H](OC2CCCCO2)[C@H](C)O1 (some centres undefined),outcome,[6],inactive
same,Potency,[4],inactive
CCCCCCCCCCCCCCCC(=O)OC[C@@H](NC(=O)C(Cl)Cl)[C@H](O)c1ccc([N+](=O)[O-])cc1,outcome,[1],inactive
C[C@H]1C[C@H]2[C@@H]3CCC4=CC(=O)C=C[C@]4(C)[C@@H]3C(=O)C[C@]2(C)[C@@]1(O)C(=O)CO,outcome,[1],inactive
Nc1nc2c(c(=O)[nH]1)N(C=O)[C@H](CNc1ccc(C(=O)N[C@@H](CCC(=O)O)C(=O)O)cc1)CN2,outcome,[1],inactive
same,outcome,[6],inactive
same,Potency,[4],inactive
same,Potency,[5],inactive
O=c1[nH]c(=O)n([C@H]2C[C@@H](O)[C@@H](CO)O2)cc1C=CBr,outcome,[2],inactive
O=C(O)C(=O)Nc1cccc(C2=NN=N[N]2)c1,outcome,[1],inactive
N=c1ccn2c(n1)O[C@H]1[C@@H](O)[C@@H](CO)O[C@H]12,outcome,[10],inactive
COC1=C(OC)C(=O)C(CC=C(C)CCC=C(C)CCC=C(C)CCC=C(C)CCC=C(C)CCC=C(C)CCC=C(C)CCC=C(C)CCC=C(C)CCC=C(C)C)=C(C)C1=O,outcome,[1],inactive
COc1ccc([C@@H]2CNC(=O)C2)cc1OC1CCCC1,outcome,[1],inactive
same,outcome,[6],inactive
same,Potency,[5],inactive
O=C1c2c(O)cccc2[C@@H]([C@@H]2O[C@H](CO)[C@@H](O)[C@H](O)[C@H]2O)c2cc(CO)cc(O)c21,outcome,[1],inactive
